Test results published in PubChem BioAssay (EPA / NIEHS).
Several values for one entry are separate records, joined by “and”; a condition that tells them apart may be missing. Equal values may be shown once. Results filed as inconclusive are left out. Activity calls are given as the source filed them. How the source made its calls: active means hit-call score of the fitted dose curve at least 0.9, where 1 is the maximum; inconclusive means response in the unintended direction; inactive means score below 0.9.

Columns and labels:
[1] = target: Cellular tumor antigen p53 (Homo sapiens) (UniProt P04637); test: TOX21_p53_BLA_p5_ratio: Tox21 HCT-116 p53 Agonism Beta-lactamase Assay, Ratio, Phase 5 (AID 2283599)
How it was run: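 Beta-lactamase reporter ratio (blue 460 nm over green 530 nm, 405 nm excitation) after 2 h CCF4-AM loading, in HCT-116 cells exposed 16 h at 37 C to compounds pinned at 217-fold dilution. Increases relative to DMSO baseline scored.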

[2] = TOX21_p53_BLA_p5_viability: Viability Assessment in the Tox21 HCT-116 p53 Agonism Beta-lactamase Assay, Phase 5 (AID 2283600)
How it was run: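 After the 460/530 nm beta-lactamase measurement, the wells received an ATP-detection luciferase reagent; signal was read 30 min later at RT. Compound treatment lasted 16 h on cells pre-incubated 5 h post-seeding.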

[3] = target: Cellular tumor antigen p53 (Homo sapiens) (UniProt P04637); test: TOX21_p53_BLA_p4_ratio: Tox21 HCT-116 p53 Agonism Beta-lactamase Assay, Ratio, Phase 4 (AID 2283601)
How it was run: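 Signal is the blue/green (460nm/530nm) ratio of cleaved versus uncleaved CCF4-AM substrate, read after 2 h substrate loading. Cells were HCT116 carrying the p53-responsive beta-lactamase reporter, dosed 16 h at 37C, 5% CO2; CellTiter-Glo measured in parallel.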

[4] = Tanguay_ZF_120hpf_MORT_legacy: (Legacy) Oregon State University Tanguay Lab 120 Hour Post-fertilization zebrafish Assay for Mortality (AID 2283633);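 on AC50: fitted as increase in binary mortality versus DMSO negative control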
How it was run: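 Static waterborne exposure from 6 to 120 hpf at 28C of single dechorionated wild-type (5D) embryos per well, 0.64% DMSO final. Death recorded present/absent by brightfield at 24 and 120 hpf.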

[5] = Tanguay_ZF_120hpf_YSE_legacy: (Legacy) Oregon State University Tanguay Lab 120 Hour Post-fertilization zebrafish Assay for Yolk Sac Edema (AID 2283634);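 on AC50: actives raise the incidence of yolk sac edema above the DMSO baseline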
How it was run: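 Presence or absence of yolk sac edema was recorded at 120 hpf in surviving larvae. These were wild-type Tropical 5D embryos, chorion removed at 4 hpf, held in static exposure at 28C from 6 hpf with 0.64% DMSO vehicle.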

[6] = Tanguay_ZF_120hpf_EYE_legacy: (Legacy) Oregon State University Tanguay Lab 120 Hour Post-fertilization zebrafish Assay for Eye Malformation (AID 2283636)
How it was run: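 Read-out is binary presence or absence of eye malformation, scored by brightfield microscopy at 120 hpf. Single larvae were exposed from 6 hpf in embryo medium containing 0.64% DMSO, with DMSO as baseline.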

[7] = Tanguay_ZF_120hpf_SNOU_legacy: (Legacy) Oregon State University Tanguay Lab 120 Hour Post-fertilization zebrafish Assay for Snout Malformation (AID 2283637)
How it was run: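 Snout malformation read as a yes/no call on brightfield images of 120 hpf larvae (Tropical 5D strain). Static exposure began at 6 hpf on dechorionated embryos in 0.64% DMSO, with gain of signal analysed versus DMSO controls.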

[8] = Tanguay_ZF_120hpf_JAW_legacy: (Legacy) Oregon State University Tanguay Lab 120 Hour Post-fertilization zebrafish Assay for Jaw Malformation (AID 2283638);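 on AC50: active means more embryos with jaw malformation than DMSO controls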
How it was run: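 Binary jaw-malformation call at 120 hpf by brightfield microscopy. Embryos (Tropical 5D strain, chorion removed at 4 hpf) were dosed statically at 6 hpf, one per well, at 28C with 0.64% DMSO. Embryos that died were not scored.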

[9] = Tanguay_ZF_120hpf_AXIS_legacy: (Legacy) Oregon State University Tanguay Lab 120 Hour Post-fertilization zebrafish Assay for Body Axis Malformation (AID 2283635)
How it was run: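 Binary scoring of axis defects at 120 hpf under brightfield, fitted positive versus DMSO. Tropical 5D embryos, chorion removed by pronase at 4 hpf, were singly exposed in sealed, dark plates at 28C from 6 hpf; DMSO 0.64% final.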

Measured: AC50

Cellular tumor antigen p53 (Homo sapiens), sequence (P04637 whole entry, looked up): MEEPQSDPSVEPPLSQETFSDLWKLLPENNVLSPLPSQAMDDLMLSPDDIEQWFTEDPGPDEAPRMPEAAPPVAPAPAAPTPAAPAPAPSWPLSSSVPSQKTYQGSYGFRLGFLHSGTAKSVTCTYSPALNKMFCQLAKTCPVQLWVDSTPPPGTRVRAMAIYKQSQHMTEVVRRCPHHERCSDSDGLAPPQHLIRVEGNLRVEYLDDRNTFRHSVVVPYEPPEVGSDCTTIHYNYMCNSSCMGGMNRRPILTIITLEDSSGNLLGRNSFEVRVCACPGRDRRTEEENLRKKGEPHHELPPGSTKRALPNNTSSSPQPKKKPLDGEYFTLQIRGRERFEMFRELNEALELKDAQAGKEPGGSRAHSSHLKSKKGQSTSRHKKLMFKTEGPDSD

CCCCCCOCCO
inactive: [1] | [2] | [3] | [4] | [5] | [6] | [7] | [8]

CCCCCC(=O)O
inactive: [1] | [3] | [4] | [5] | [6] | [7]

CN1CCN(Cc2cc(-c3ccc4[nH]c(=O)oc4c3)co2)[C@@H](c2ccc(F)cc2)C1
inactive: [4] | [5] | [6]
active: [7] 25.6 µM | [8] 25.7 µM

CC1(C)CC(N=C=O)CC(C)(CN=C=O)C1 (stereo not given)
inactive: [1] | [2] | [3] | [4] | [5] | [7] | [8]

COc1ccc2c(c1)c(CC(=O)O)c(C)n2C(=O)c1ccc(Cl)cc1
inactive: [1] | [2] | [3] | [4] | [6] | [7]

CCCCCCC(=O)OCC
inactive: [3] | [4] | [6] | [7]

CCCCCCCCCCCCCO
inactive: [1] | [2] | [3] | [4] | [5] | [6] | [7] | [8]

Nc1ccc(S(=O)(=O)c2ccc(N)cc2)cc1
inactive: [1] | [2] | [3] | [4] | [6] | [7]

Cc1cccc(Nc2cc(Cl)nc(SCC(=O)O)n2)c1C
inactive: [1] | [3] | [4] | [5] | [6] | [7] | [8]

Nc1ccc2c(c1)C(=O)c1ccccc1C2=O
inactive: [1] | [2] | [3] | [4] | [5] | [6] | [7]

CC(C)(C)c1cc(O)c(C(C)(C)C)cc1O
inactive: [2] | [3] | [6]
active: [1] 90.5 µM | [4] 11 µM | [5] 25.7 µM | [7] 35.6 µM | [8] 47.5 µM

CCCCN(CCCC)CCCC
inactive: [1] | [4] | [5] | [7]

COc1cccc2c1C(=O)c1c(O)c3c(c(O)c1C2=O)C[C@@](O)(C(=O)CO)C[C@@H]3O[C@H]1C[C@H](N)[C@H](O)[C@H](C)O1
active: [1] 238 nM and 422 nM | [3] 211 nM and 437 nM

CC(CO)OC(C)CO (stereo not given) (tested in a mixture with another compound)
inactive: [4] | [5] | [9] | [6] | [7]

NCCO
inactive: [1] | [3] | [4] | [5] | [6] | [7]

CCNc1cccc(C)c1
inactive: [1] | [2] | [3] | [4] | [5] | [6] | [7] | [8]

COC(=O)c1ccc(O)cc1
inactive: [1] | [2] | [3] | [4] | [5] | [6] | [7]

C[Si]1(C)O[Si](C)(C)O[Si](C)(C)O[Si](C)(C)O1
inactive: [1] | [3] | [4] | [5] | [6] | [7] | [8]

Cc1nc(C)nc(N2C[C@@H](C)N(c3ccnc([C@@H](C)O)n3)[C@@H](C)C2)n1
inactive: [2] | [4] | [5] | [9] | [6] | [7]

Cc1cc(=O)[nH]c(=S)[nH]1
inactive: [1] | [2] | [3] | [4] | [5] | [6] | [7] | [8]

FC(F)(F)C(F)(F)C(F)(F)C(F)(F)C(F)(F)C(F)(F)CCI
inactive: [1] | [4] | [5] | [9] | [6] | [7] | [8]

CCCc1cc(=O)[nH]c(=S)[nH]1
inactive: [1] | [2] | [3] | [5] | [9] | [6] | [7]

OC[C@@H](O)[C@@H](O)[C@H](O)[C@H](O)CO
inactive: [1] | [2] | [3] | [4] | [5] | [6] | [7]

Cc1ccc2ncccc2c1
inactive: [1] | [2] | [3] | [4] | [5] | [6] | [7]

CCCCCCCCCCC
inactive: [3] | [4] | [5] | [6] | [7] | [8]

CCCCCCCCCCCCCCCC
inactive: [4] | [5] | [9] | [6] | [7] | [8]
